From PubChem BioAssay (NCI) come the findings set out here.

Assay [1] can be described thus: NCI Yeast Anticancer Drug Screen. Data for the rad50 strain (AID 155).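 Further: 0% = growth of vehicle-only cultures of the same strain.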 The note with it: S. cerevisiae rad50 strain growth inhibition, stronger effect = higher value. The procedure, abridged: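 Growth of the mutant yeast was measured after compound exposure and referenced to vehicle-treated cultures.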
A short description of assay [2]: NCI Yeast Anticancer Drug Screen. Data for the mec2-1 strain (AID 157). The note with it: S. cerevisiae mec2-1 strain, stronger effect = higher value. In a few lines: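 Using mec2-1 yeast: add compound, measure growth, express inhibition versus vehicle-treated cultures.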
Assay [3] is described as follows: NCI Yeast Anticancer Drug Screen. Data for the sgs1 mgt1 strain (AID 161).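 Further: 0% = growth of cultures given vehicle only.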 The note with it: S. cerevisiae sgs1 mgt1 strain, stronger effect = higher value. In a few lines:
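Growth of a repair-deficient yeast mutant was monitored after compound treatment and expressed as inhibition relative to vehicle-treated cultures.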

The nature of assay [4]: NCI Yeast Anticancer Drug Screen. Data for the cln2 rad14 strain (AID 165).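 Further: 0% = growth equal to vehicle treated cultures.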 The conditions noted are these: S. cerevisiae cln2 rad14 strain, stronger effect = higher value. The procedure, abridged:
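Yeast strain cln2 rad14, bearing defects in cell cycle control and DNA repair, serves as the test system; values reflect growth inhibition compared with vehicle.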

Assay [5] can be described thus: NCI Yeast Anticancer Drug Screen. Data for the bub3 strain (AID 167). The note with it: S. cerevisiae bub3 mutant strain, stronger effect = higher value. The procedure, abridged:
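Whole-cell yeast assay. The mutant strain was incubated with compounds, and growth inhibition was determined by comparison with vehicle-treated cells.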

Assay [6] can be described thus: NCI Yeast Anticancer Drug Screen. Data for the mlh1 rad18 strain (AID 175). The note with it: S. cerevisiae mlh1 rad18 strain growth inhibition, stronger effect = higher value. In a few lines:
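Steps: expose repair-defective yeast to compound; measure growth; express inhibition against vehicle-treated controls.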

[7] abbreviates: at 5.0 µM (retest, dose inferred, filed as 0.5).
Setting [8] is: at 50.0 µM (retest, dose inferred, filed as 5.0).

Molecules are shown by their SMILES. About 79,000 compounds went through this panel and 15% of them were active in at least one assay; those are over-represented in the sample as a whole. Values without a mark were called inactive. Active and inactive are the calls of the source. No stated cut-off is given here; in the data, active means growth inhibition above about 70%; inactive means the rest.

With `O=C(Oc1cccc2cccnc12)c1ccccc1`, the growth inhibition in assay [1] (setting [7]) was 4%; in assay [1] (setting [8]), 97% (active); in assay [1] (at 50.0 µM), 96.4% (active); in assay [2] (setting [7]) it was -22%; in assay [2] (setting [8]) it was 98% (active); in assay [2] (at 50.0 µM), 97% (active). The growth inhibition is -4% in assay [3] (setting [7]); 97% (active) in assay [3] (setting [8]); 93.6% (active) in assay [3] (at 50.0 µM); 2% in assay [4] (setting [7]); 85% (active) in assay [4] (setting [8]); 91.2% (active) in assay [4] (at 50.0 µM). Further, the growth inhibition is 28% in assay [5] (setting [7]); 99% (active) in assay [5] (setting [8]); 98% (active) in assay [5] (at 50.0 µM); 7% in assay [6] (setting [7]); 98% (active) in assay [6] (setting [8]); 95.2% (active) in assay [6] (at 50.0 µM).
For `Cc1ccsc1/C=N/Nc1ccc2ccccc2n1`, the growth inhibition in assay [1] (setting [7]) is 30%; in assay [1] (setting [8]), 72% (active); in assay [1] (at 50.0 µM), 78% (active); in assay [2] (setting [7]), 20%; in assay [2] (setting [8]), 74% (active); in assay [2] (at 50.0 µM) it was 59.5%. For the same molecule, the growth inhibition in assay [3] (setting [7]) is 44%; in assay [3] (setting [8]) it was 97% (active); in assay [3] (at 50.0 µM) it was 86.8% (active); in assay [4] (setting [7]) it was 47%; in assay [4] (setting [8]), 91% (active); in assay [4] (at 50.0 µM), 50.6%. Further, the growth inhibition was 42% in assay [5] (setting [7]); 95% (active) in assay [5] (setting [8]); 79% (active) in assay [5] (at 50.0 µM); 25% in assay [6] (setting [7]); 84% (active) in assay [6] (setting [8]); 23.4% in assay [6] (at 50.0 µM).
Regarding `O=Cc1ccc(O)c2ccccc12`, the growth inhibition is -3% in assay [1] (setting [7]); 66% in assay [1] (setting [8]); 63.2% in assay [1] (at 50.0 µM); 1% in assay [2] (setting [7]); 47% in assay [2] (setting [8]); 76.6% (active) in assay [2] (at 50.0 µM). The growth inhibition in assay [3] (setting [7]) is -9%; in assay [3] (setting [8]) it was 85% (active); in assay [3] (at 50.0 µM) it was 75.6% (active); in assay [4] (setting [7]) it was 1%; in assay [4] (setting [8]), 23%; in assay [4] (at 50.0 µM), 32.8%. For the same molecule, the growth inhibition in assay [5] (setting [7]) was -1%; in assay [5] (setting [8]) it was 78% (active); in assay [5] (at 50.0 µM), 48%; in assay [6] (setting [7]), -5%; in assay [6] (setting [8]) it was 88% (active); in assay [6] (at 50.0 µM) it was 64.5%.
With `COc1cc(C2=N/C(=C\c3ccccc3O)C(=O)O2)cc(OC)c1OC`, the growth inhibition was -23% in assay [1] (setting [7]); -22% in assay [1] (setting [8]); -9.9% in assay [1] (at 50.0 µM); -8% in assay [2] (setting [7]); -21% in assay [2] (setting [8]); -27.1% in assay [2] (at 50.0 µM). Besides, the growth inhibition in assay [3] (setting [7]) is -15%; in assay [3] (setting [8]), -6%; in assay [3] (at 50.0 µM), 4.05%; in assay [4] (setting [7]), 0%; in assay [4] (setting [8]), 2%; in assay [4] (at 50.0 µM), 8.7%. In addition, the growth inhibition was -20% in assay [5] (setting [7]); -23% in assay [5] (setting [8]); 10.8% in assay [5] (at 50.0 µM); -43% in assay [6] (setting [7]); -47% in assay [6] (setting [8]); 0.65% in assay [6] (at 50.0 µM).
For the molecule `CCOC(=O)C(=O)Nc1ccc(Cl)cc1Cl`, the growth inhibition in assay [1] (setting [7]) is -12%; in assay [1] (setting [8]), -1%; in assay [1] (at 50.0 µM) it was -1.5%; in assay [2] (setting [7]), -12%; in assay [2] (setting [8]), -5%; in assay [2] (at 50.0 µM), -10.3%. Besides, the growth inhibition in assay [3] (setting [7]) is -1%; in assay [3] (setting [8]) it was -2%; in assay [3] (at 50.0 µM), -2.25%; in assay [4] (setting [7]), 14%; in assay [4] (setting [8]), 34%; in assay [4] (at 50.0 µM), -1.75%. For the same molecule, the growth inhibition in assay [5] (setting [7]) is 10%; in assay [5] (setting [8]), -10%; in assay [5] (at 50.0 µM) it was 10.6%; in assay [6] (setting [7]), 1%; in assay [6] (setting [8]), 7%; in assay [6] (at 50.0 µM), 19.1%.
In the case of `COC/C=N/Nc1ccc([N+](=O)[O-])cc1`, the growth inhibition in assay [1] (setting [7]) was 90% (active); in assay [1] (setting [8]) it was 98% (active); in assay [1] (at 50.0 µM) it was 98.6% (active); in assay [2] (setting [7]) it was 45%; in assay [2] (setting [8]) it was 98% (active); in assay [2] (at 50.0 µM), 98.3% (active). Besides, the growth inhibition in assay [3] (setting [7]) was 90% (active); in assay [3] (setting [8]), 98% (active); in assay [3] (at 50.0 µM) it was 98% (active); in assay [4] (setting [7]), 46%; in assay [4] (setting [8]), 98% (active); in assay [4] (at 50.0 µM), 98.5% (active). The growth inhibition in assay [5] (setting [7]) was 94% (active); in assay [5] (setting [8]), 98% (active); in assay [5] (at 50.0 µM) it was 99% (active); in assay [6] (setting [7]), 90% (active); in assay [6] (setting [8]), 98% (active); in assay [6] (at 50.0 µM) it was 98.5% (active).
With `CN(C)CCC1(C2=CCCC2)CC/C(=C\c2ccccc2Cl)C1=O` (configuration not stated), the growth inhibition in assay [1] (setting [7]) is -1%; in assay [1] (setting [8]), 60%; in assay [1] (at 50.0 µM) it was 69.3%; in assay [2] (setting [7]), -18%; in assay [2] (setting [8]), 28%; in assay [2] (at 50.0 µM) it was 22.6%. Also, the growth inhibition in assay [3] (setting [7]) was 0%; in assay [3] (setting [8]) it was 62%; in assay [3] (at 50.0 µM), 42.4%; in assay [4] (setting [7]), -10%; in assay [4] (setting [8]), 51%; in assay [4] (at 50.0 µM) it was 73% (active). In addition, the growth inhibition is 19% in assay [5] (setting [7]); 76% (active) in assay [5] (setting [8]); 36.5% in assay [5] (at 50.0 µM); 4% in assay [6] (setting [7]); 92% (active) in assay [6] (setting [8]); 87.8% (active) in assay [6] (at 50.0 µM).
Turning to `CCC[CH2][Sn]([CH2]CCC)([S]/C(C#N)=N/N=C/c1ccc(N(C)C)cc1)[S]/C(C#N)=N/N=C/c1ccc(N(C)C)cc1`, the growth inhibition in assay [1] (setting [7]) was 57%; in assay [1] (setting [8]), 98% (active); in assay [1] (at 50.0 µM), 97% (active); in assay [2] (setting [7]) it was 66%; in assay [2] (setting [8]), 98% (active); in assay [2] (at 50.0 µM), 92.5% (active). Also, the growth inhibition is 52% in assay [3] (setting [7]); 98% (active) in assay [3] (setting [8]); 95.8% (active) in assay [3] (at 50.0 µM); 40% in assay [4] (setting [7]); 94% (active) in assay [4] (setting [8]); 95% (active) in assay [4] (at 50.0 µM). Further, the growth inhibition in assay [5] (setting [7]) was 64%; in assay [5] (setting [8]), 99% (active); in assay [5] (at 50.0 µM) it was 95.8% (active); in assay [6] (setting [7]) it was 72% (active); in assay [6] (setting [8]) it was 98% (active); in assay [6] (at 50.0 µM) it was 95.9% (active).
Turning to `CSc1ccc(/C=N/NC(N)=S)cc1`, the growth inhibition is -150% in assay [1] (setting [7]); -19% in assay [1] (setting [8]); 91% (active) in assay [1] (at 50.0 µM); -53% in assay [2] (setting [7]); -4% in assay [2] (setting [8]); 76% (active) in assay [2] (at 50.0 µM). For the same molecule, the growth inhibition in assay [3] (setting [7]) was -65%; in assay [3] (setting [8]), 12%; in assay [3] (at 50.0 µM) it was 81.3% (active); in assay [4] (setting [7]), -65%; in assay [4] (setting [8]), -19%; in assay [4] (at 50.0 µM), 43.7%. Besides, the growth inhibition was -63% in assay [5] (setting [7]); -3% in assay [5] (setting [8]); 86.5% (active) in assay [5] (at 50.0 µM); -119% in assay [6] (setting [7]); 1% in assay [6] (setting [8]); 84.7% (active) in assay [6] (at 50.0 µM).
